Compound activity (PubChem BioAssay)
MEKK3 PB1 HTS = modulators of MEKK3-MEK5 PB1 binding, primary screen, biochemical, wildtype MEKK3, multiplex bead flow cytometry, Alexa488-MEK5 | bead-based flow cytometry, Alexa488-MEK5 binding to MEKK3; actives lie on both sides; 0 = blocked by unlabeled MEK5, 100 = vehicle | binding response (% of control), % at 10 µM | actives 1.4% (n = 290,000) | AID 1529, 2009;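 active = binding response more than 3 SD above or below the average of its plate-row segment, actives on both sides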;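 also: Alexa488 bead fluorescence after subtracting the streptavidin-only scavenger bead signal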
MEKK2mut PB1 HTS = MEK5 binding signal on mutant MEKK2 PB1, primary screen, biochemical, multiplex bead flow cytometry, Alexa488-MEK5 | Alexa488-MEK5 binding to MEKK2 mutant | percent response, % at 10 µM | actives 0.35% (n = 290,000) | AID 1530, 2009; in the data active = percent response above about 24%, passing the limit was not always enough
PREPL inh = PREPL enzyme inhibitors, primary screen, biochemical, fluorescence polarization. inhibition, % at 5.96 µM. actives 0.68% (n = 320,000). recombinant PREPL, fluorescence polarization activity-based probe. Prolyl endopeptidase-like (Homo sapiens), Q4J6C6. AID 2751, 2010
Target sequence (Q4J6C6 whole entry, looked up): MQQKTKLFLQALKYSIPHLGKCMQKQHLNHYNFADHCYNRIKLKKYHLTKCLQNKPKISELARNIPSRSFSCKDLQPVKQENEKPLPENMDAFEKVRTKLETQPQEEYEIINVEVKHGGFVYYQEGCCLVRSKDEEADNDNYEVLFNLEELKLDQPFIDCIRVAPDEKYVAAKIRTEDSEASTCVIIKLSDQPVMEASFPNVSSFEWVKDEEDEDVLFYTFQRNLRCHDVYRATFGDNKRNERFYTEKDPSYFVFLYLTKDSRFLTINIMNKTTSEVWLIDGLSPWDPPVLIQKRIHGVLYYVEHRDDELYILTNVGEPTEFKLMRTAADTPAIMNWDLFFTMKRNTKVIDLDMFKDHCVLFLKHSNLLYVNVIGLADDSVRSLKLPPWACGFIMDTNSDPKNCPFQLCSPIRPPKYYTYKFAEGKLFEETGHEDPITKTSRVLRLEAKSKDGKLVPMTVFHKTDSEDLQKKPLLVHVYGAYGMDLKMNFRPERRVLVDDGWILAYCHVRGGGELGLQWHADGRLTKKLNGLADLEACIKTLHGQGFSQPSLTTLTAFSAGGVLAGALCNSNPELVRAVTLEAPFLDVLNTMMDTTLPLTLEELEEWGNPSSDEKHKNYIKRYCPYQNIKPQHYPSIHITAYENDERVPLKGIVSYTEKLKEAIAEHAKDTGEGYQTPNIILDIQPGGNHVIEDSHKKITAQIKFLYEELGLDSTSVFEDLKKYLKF
UBC13 polyUb = UBC13 polyubiquitin chain formation inhibitors, primary screen, biochemical, TR-FRET, uHTS | inhibition, % at 20 µM | actives 0.47% (n = 330,000) | AID 485273, 2010 | Ubiquitin-conjugating enzyme E2 N (Homo sapiens), P61088; in the data active = inhibition above about 45%, passing the limit was not always enough
ATG4B inh = ATG4B protease inhibitors, primary screen, biochemical, fluorescence, uHTS; Cysteine protease ATG4B (Homo sapiens), Q9Y4P1; actives 0.51% (n = 340,000); ATG4B cleavage of LC3-PLA2, NBD-HPC fluorescence, 1 h; AID 504462, 2011; inhibition, % at 8.33 µM; in the data active = inhibition above about 40%
MEKK2 WT-MEK5 = modulators of MEK5 binding to wildtype MEKK2, primary screen, biochemical, multiplex bead flow cytometry, Alexa488-MEK5. Mitogen-activated protein kinase kinase kinase 2 (Homo sapiens), Q9Y2U5. Alexa488-MEK5 binding to MEKK2 WT; actives lie on both sides. binding response (% of control), % at 10 µM. actives 1.1% (n = 290,000). AID 1531, 2009; in the data active = binding response below about 67% or above about 130%
MEKK2wt confirm = modulators of MEK5 binding to wildtype MEKK2, confirmation, biochemical, single concentration, multiplex bead flow cytometry; shares compounds with MEKK3 PB1 HTS; Alexa488-MEK5 binding to MEKK2 WT; actives lie on both sides; binding response (% of control), % at 10 µM; actives 2.4% (n = 5,900); in the data active = binding response below about 16% or above about 210%; inactive = in between
MEKK2mut-MEK5 = mutant MEKK2 PB1-MEK5 binding signal retest – biochemical, single concentration, multiplex bead flow cytometry, confirmation. Alexa488-MEK5 binding to MEKK2 mutant. percent response, % at 10 µM. shares compounds with MEKK3 PB1 HTS. actives 2% (n = 5,900); in the data active = percent response mostly above about 71%, no sharp cut-off; inactive = mostly below about 38%;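 also: higher means compound restores mutant binding toward wildtype level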
MEKK3 confirm = MEKK3 wild-type PB1 binding to MEK5, inhibitors, confirmation, biochemical, bead multiplex flow cytometry, single concentration, wildtype; shares compounds with MEKK3 PB1 HTS; Alexa488-MEK5 binding to MEKK3; active compounds read low; binding response (% of control), % at 10 µM; actives 1.8% (n = 5,900); AID 1894, 2009;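 active = binding response below 72% of control, or above a set upper limit, though filed actives all read lower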;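 also: lower values mean stronger disruption of MEK5 binding to MEKK3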
PREPL inh cf = human PREPL enzyme inhibitors, confirmation, biochemical, fluorescence polarization. shares compounds with PREPL inh. recombinant PREPL, fluorescence polarization activity probe. inhibition, % at 5.96 µM. actives 67% (n = 2,000). AID 2803, 2010
Large screens that a line does not name were inactive (follow-up assays come after a bar, where shown); [ ] = another dose, or the depositor's remark. Hits are enriched below; roughly 3.1% of the tested compounds scored in any of these assays. Rule as the data show it, unless noted: active = inhibition above about 43%; inactive = the rest.

COc1ccc(NC2CC(=O)N(c3ccc(C(=O)O)cc3)C2=O)cc1 (stereo not given)	MEKK3 PB1 HTS 130 | MEKK2wt confirm inactive | MEKK2mut-MEK5 inactive | MEKK3 confirm inactive
CCOc1ccc(S(=O)(=O)NCCC(=O)OCC(=O)c2ccc(NC(C)=O)cc2)cc1	none (no result: MEKK3 PB1 HTS, MEKK2mut PB1 HTS, MEKK2 WT-MEK5)
CN1C(=CC=C2C=C(I)C(=O)C(I)=C2)C(C)(C)c2ccccc21	MEKK3 PB1 HTS 40[inhibitor], MEKK2 WT-MEK5 -1.0[inhibitor] (no result: PREPL inh, UBC13 polyUb) | MEKK2wt confirm inactive | MEKK2mut-MEK5 inactive | MEKK3 confirm 68
O=C1c2ccccc2S(=O)(=O)N1CC(O)Cn1ccc2ccccc21 (stereo not given)	MEKK2mut PB1 HTS 81, MEKK2 WT-MEK5 31 | MEKK2wt confirm inactive | MEKK2mut-MEK5 inactive | MEKK3 confirm inactive
CN(C)CCCN(C(=O)c1cc(-c2cccs2)nc2ccccc12)c1nc2c(F)cccc2s1	MEKK2mut PB1 HTS 27, MEKK2 WT-MEK5 172 | MEKK2wt confirm inactive | MEKK2mut-MEK5 inactive | MEKK3 confirm inactive
O=C(Nc1ccc(-c2nnc3n2CCCCC3)cc1)c1cc2ccccc2o1	none
CN1CCCC(CN2c3ccccc3Sc3ccccc32)C1 (stereo not given)	none
O=C(COc1cccc(NC(=O)c2cccs2)c1)c1ccc(F)cc1	MEKK3 PB1 HTS 138 | MEKK2wt confirm inactive | MEKK2mut-MEK5 inactive | MEKK3 confirm inactive
O=C(CCC1CCCCC1)NCCN1C2=NC[C@@H](Cc3ccccc3)N2C[C@H]1Cc1ccc(O)cc1	MEKK2 WT-MEK5 149 | MEKK2wt confirm inactive | MEKK2mut-MEK5 inactive | MEKK3 confirm inactive
O=C(CSc1nnc(COc2ccccc2)o1)N1CCOCC1	none
O=C(COC(=O)c1ccc(O)cc1O)NC(=O)NCc1ccccc1	none (no result: MEKK3 PB1 HTS, MEKK2mut PB1 HTS, MEKK2 WT-MEK5)
COc1cccc2cc(C(=O)N(Cc3ccccc3)CC3CCCO3)c(=O)oc12 (stereo not given)	MEKK3 PB1 HTS 124 | MEKK2wt confirm inactive | MEKK2mut-MEK5 inactive | MEKK3 confirm inactive
Cc1cc([N+](=O)[O-])nn1CCCC(=O)Nc1ccc(Cl)cc1Cl	none
C/C=C\C(=O)Nc1cccc(C2=NOC3(C2)C[C@H](C(N)=O)N(C(=O)[C@H]2CCC(=O)N2)C3)c1 (stereo not given in full)	none
Cc1ccc(NC(=O)Cn2c(-c3ccc(F)cc3)cnc2SCC(=O)Nc2c(C)cccc2C)cc1	PREPL inh 47.3 | PREPL inh cf inactive
Cc1ccccc1OCc1nnc(SCC(=O)Nc2ccc(N3CCOCC3)c(Cl)c2)n1C	PREPL inh 50.9 | PREPL inh cf 57.7
Cc1sc2ncnc(SCC(=O)N3CCN(C(=O)c4ccco4)CC3)c2c1C	none
Cc1nnc(SCC(=O)Nc2cc(S(C)(=O)=O)ccc2Cl)n1Cc1ccccc1	none
O=C(Nc1ccc(OC(F)F)c(Cl)c1)c1cccc(OC(F)F)c1	MEKK2 WT-MEK5 151 | MEKK2wt confirm inactive | MEKK2mut-MEK5 inactive | MEKK3 confirm inactive
CCN(CC)CC(=O)Nc1sc(C)c(C)c1C(=O)c1ccc(C)cc1	none
Cc1cn(CCC(=O)Nc2ccc(N3CCOCC3)cc2)c2ccccc12	MEKK3 PB1 HTS 128 | MEKK2wt confirm inactive | MEKK2mut-MEK5 inactive | MEKK3 confirm inactive
NC(=O)Oc1cccc(OC(N)=O)c1	none
CCOc1ccc(N2CC(C(=O)NCCCN3CCOCC3)CC2=O)cc1 (stereo not given)	MEKK3 PB1 HTS 2.0[inhibitor], MEKK2 WT-MEK5 3.0[inhibitor] | MEKK2wt confirm inactive | MEKK2mut-MEK5 inactive | MEKK3 confirm inactive
Cc1csc(SCc2ccccc2C(=O)O)n1	MEKK3 PB1 HTS 3.0[inhibitor], MEKK2 WT-MEK5 3.0[inhibitor] | MEKK2wt confirm inactive | MEKK2mut-MEK5 inactive | MEKK3 confirm inactive
Cc1cc(N/N=C/c2ccc(N(C)C)cc2)nc(NCc2ccccc2)n1	MEKK2mut PB1 HTS 75, MEKK2 WT-MEK5 229 | MEKK2wt confirm 247 | MEKK2mut-MEK5 89 | MEKK3 confirm inactive
O=C(Nc1nnc(-c2ccncc2)o1)c1ccccc1	none
CN(C)/C=N/c1ncc(C(=O)c2ccccc2)s1	none
COc1ccccc1CCNC(=O)CSc1ccc(-c2cccs2)nn1	MEKK3 PB1 HTS 61[inhibitor] | MEKK2wt confirm inactive | MEKK2mut-MEK5 inactive | MEKK3 confirm inactive
CCCOc1ccc(C(CC(=O)O)NC(=O)c2ccc3c(c2)OCO3)cc1 (stereo not given)	MEKK3 PB1 HTS 2.0[inhibitor], MEKK2 WT-MEK5 1.0[inhibitor] | MEKK2wt confirm inactive | MEKK2mut-MEK5 inactive | MEKK3 confirm inactive
Fc1ccc(CSc2ncnc3scc(-c4ccccc4)c23)cc1	MEKK2mut PB1 HTS 52 | MEKK2wt confirm inactive | MEKK2mut-MEK5 inactive | MEKK3 confirm inactive
O=C(Nc1ccccc1F)N1CCC(NC(=O)C23CC4CC(CC(C4)C2)C3)CC1	none
N=C(N)c1ccc(OCCCCCOc2ccc(C(=N)N)cc2)cc1	MEKK2 WT-MEK5 150 | MEKK2wt confirm inactive | MEKK2mut-MEK5 inactive | MEKK3 confirm 66
N=C1CCCN1CC(=O)c1ccc(Cl)cc1	MEKK3 PB1 HTS 131 | MEKK2wt confirm inactive | MEKK2mut-MEK5 inactive | MEKK3 confirm inactive
C[C@H](NC(=O)c1ccco1)C(=O)NCCc1ccc(S(N)(=O)=O)cc1	none
COC(=O)c1ccc(C(=O)NC2CCCc3c2cnn3-c2cc(F)cc(F)c2)nc1 (stereo not given)	none
